Screens (PubChem)
TexasRed fluor – Texas Red fluorescence interference in TRb-SRC2 counter-screen; TRb/SRC2 Texas Red total fluorescence interference; Potency, µM (series often up to 106 µM), for the others: at the top dose fluorescence change, negative = quenching; actives 0.29% (n = 280,000); AID 1479; active = well fitted curve in either direction with a large enough effect; inconclusive = small, poorly fitted or top-dose-only effect; also: potency is read from the fitted curve at half-maximal effect
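Human TRb ligand-binding domain at 0.6 uM with 20 nM Texas Red SRC2 peptide in Tris buffer containing 1 uM T3 and 5% DMSO, incubated with compound 5 h at ambient temperature. Total fluorescence (555/632 nm) calculated as parallel + 2 × perpendicular.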
Tau FP inhib – blocks human tau fibril formation measured by polarization | Potency, µM (highest dose often 57.7 µM), inactives show top-dose activity, negative = inhibition, actives largely listed as inhibitors | actives 0.39% (n = 280,000) | AID 1468 | K18 P301L tau heparin fibrillization, Alexa594 FP, 6 h | P10636; also: potency is read from the fitted curve at half-maximal effect; nearly all actives have a fitted effect of over 55% in size
Target sequence (P10636 561-689 P618L limits assumed): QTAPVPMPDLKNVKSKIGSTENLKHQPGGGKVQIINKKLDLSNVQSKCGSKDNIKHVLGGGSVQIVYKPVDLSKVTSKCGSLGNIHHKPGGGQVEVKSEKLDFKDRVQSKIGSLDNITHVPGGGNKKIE
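Read-out: fluorescence polarization of Alexa 594-labeled tau (0.24 uM), 555 nm excitation, 632 nm emission. Mixtures held 15 uM unlabeled K18 P301L, compound and 20 uM heparin, pH 7 acetate buffer, incubated 6 hr at 37 C.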
TRb-SRC2 inh – TRbeta-SRC2 interaction inhibition; TRbeta-SRC2 peptide binding, fluorescence polarization; receptor liganded with 1 µM T3; Potency, µM (doses to about 106 µM), for the others: at the top dose activity change, negative = inhibition, most hits filed as inhibitors; actives 0.065% (n = 280,000);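 also: potency is read from the fitted curve at half-maximal effect; plate controls were bound peptide for no effect and peptide without receptor for full effect; nearly all actives have a fitted effect of over 50% in size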
Target sequence (P10828 whole entry, looked up): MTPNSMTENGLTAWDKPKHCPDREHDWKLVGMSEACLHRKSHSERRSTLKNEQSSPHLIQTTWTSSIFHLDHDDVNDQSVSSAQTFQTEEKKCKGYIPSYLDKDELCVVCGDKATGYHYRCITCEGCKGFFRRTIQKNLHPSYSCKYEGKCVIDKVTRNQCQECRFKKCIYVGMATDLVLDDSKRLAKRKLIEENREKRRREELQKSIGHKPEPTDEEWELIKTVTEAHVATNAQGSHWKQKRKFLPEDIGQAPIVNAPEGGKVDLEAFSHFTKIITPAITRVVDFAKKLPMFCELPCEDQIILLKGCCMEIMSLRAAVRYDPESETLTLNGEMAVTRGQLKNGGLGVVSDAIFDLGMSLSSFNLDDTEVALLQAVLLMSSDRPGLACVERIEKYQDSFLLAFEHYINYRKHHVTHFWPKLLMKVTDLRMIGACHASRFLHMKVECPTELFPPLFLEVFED
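Read-out is fluorescence polarization (555 nm excitation, 632 nm emission) of a Texas Red SRC2 coactivator peptide; loss of signal reflects blocked binding to human TRb ligand-binding domain in the presence of 1 uM T3.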
Tau fluor cs – counter-screen for tau fibril formation inhibitors. tau K18 P301L Alexa594 fluorescence, heparin fibrillization. Potency, µM (series often up to 57.7 µM), without a hit: at the highest dose activity change, negative = decrease. actives 0.93% (n = 280,000). AID 1463; also: potency is read from the fitted curve at half-maximal effect; nearly all actives have a fitted effect of over 55% in size
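Human tau K18 P301L (15 uM unlabeled, 0.24 uM Alexa 594-labeled) in 100 mM sodium acetate pH 7 with 20 uM heparin, 6 hr at 37 C. ThT 30 uM added, 1 hr ambient; Alexa 594 FP and total fluorescence read at 555/632 nm.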
PNC assembly inh – perinucleolar compartment assembly inhibition; PC3M PTB-GFP, PNC prevalence imaging, 16 h; hits give low values; activity change (PNC), negative = inhibition, % at 10 µM; AID 2417; actives 3.1% (n = 140,000);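 active = readout at or below -70, meaning at least 70% loss of cells showing the perinucleolar compartment, a nuclear body marking cancer cells; inconclusive = readout between -30 and a set limit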;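 also: plate controls were DMSO wells for no effect and camptothecin positive control wells for full effect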
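PC3M cells stably expressing PTB-GFP, 750–1000 cells/well, treated 16 h at 37 °C with compound (23 nl of library stock), in duplicate. After paraformaldehyde fixation and Hoechst stain, imaged at 20x; PNC prevalence scored by image analysis.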
Tau ThT inhib – tau fibrillization inhibition (ThT binding). P10636. recombinant tau K18 P301L (four-repeat tau fragment), heparin-induced fibrillization, ThT fluorescence. Potency, µM (highest dose often 57.4 µM), inactives show top-dose activity, negative = inhibition, usual class: inhibitors. actives 2.1% (n = 270,000); also: potency is read from the fitted curve at half-maximal effect; nearly all actives have a fitted effect of over 55% in size
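In this qHTS, human K18 P301L tau is incubated with compound and heparin for 6 hr at 37 C, and Thioflavin T fluorescence then reports fibril load.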
Numbers without * were called inactive; ? = inconclusive; nt = not tested or not shown; [ ] = remark or other dose. This is a sample that favours compounds with a hit; in the whole collection about 4.6% have one here. Unless noted, calls follow the shape of the dose curve; as a rule, active = well fitted curve in the direction sought with a large enough effect; inconclusive = small, poorly fitted or top-dose-only effect, or another doubt; inactive = no such curve, though single readings can be large; an effect the other way counts as inactive or inconclusive. Unless noted, % is scaled to controls: 0 for no effect and ±100 for the full control effect.

SMILES	TexasRed fluor	Tau FP inhib	TRb-SRC2 inh	Tau fluor cs	PNC assembly inh	Tau ThT inhib
COCCNC(=O)CN(C(=O)CCC(=O)Nc1ccccn1)c1ccc(F)cc1	-1%	5%	-4%	0%	?	-3%
Cc1c(C(=O)O)cccc1-n1c(C)cc(/C=N/Nc2ccc([N+](=O)[O-])cn2)c1C	-7%	5%	-1%	?	nt	13µM*
COc1ccc(Cc2c(O)nc(SCC(=O)c3ccc(OC)cc3)[nH]c2=O)cc1	0%	-6%	-5%	-7%	nt	?
Cc1cccc(OCCNc2nc3c(c(=O)n(C)c(=O)n3C)n2C)c1	0%[53 µM]	7%	-21%[53 µM]	-7%	-97*	-9%
COCCCNC(=O)c1ccc(-n2c(-c3ccccc3)cc3c2CCCCC3)cc1	-23%	18µM*	4%	?	nt	-5%
O=C(COC(=O)/C=C/c1ccccc1)Nc1cccc(Oc2ccccc2)c1	-1%	?	-6%	?	68	-16%
COC(=O)c1c[nH]n2c(=O)c(Cl)c(C)nc12	-2%	-2%	5%	-9%	-113*	-7%
C=CCNC(=S)NNC(=O)COc1ccc(Cl)cc1Cl	?	9%	-11%	4%	15	5%
Cc1nnsc1C(=O)N/N=C/c1ccc2ccccc2c1O	-1%	?	1%	-20%	-27	3.2µM*
CC(=O)Nc1ccc(C(=O)OCc2ccc(Cl)cc2)cc1	-2%	?	0%	?	59	0%
O=C(Nc1nc(-c2ccc3ccccc3c2)cs1)C1CCN(S(=O)(=O)c2cccs2)CC1	-1%	?	0%	-1%	-87*	10%
COc1cccc(CC(=O)Nc2ccc3nc(N4CCC(C)CC4)cc(C)c3c2)c1	-2%	?	-3%	14µM*[quencher]	nt	?
COc1cccc(/C=N/NC(=O)c2csc(-n3nc(C)cc3C(F)(F)F)n2)c1	-4%	6%	-1%	7%	-90*	?
Cn1cc(C=O)c2ccccc21	-3%	2%	-2%	-5%	nt	5%
Cc1[nH]c2ccccc2c1C1C(c2ccccc2)=NN=C(C(C)C)N1O (stereo not given)	1%	10%	11%	11%	-103*	11%
COc1ccc(C2Oc3ccccc3C3=C2C(c2cccs2)n2ncnc2N3)cc1 (stereo not given)	-2%	-13%	1%	-23%	-112*	-21%
C/C(CC(=O)Nc1ccccn1)=N\NC(=O)c1ccc(C)cc1	1%	-11%	-12%	-15%	71	?
N#CC(C#N)=C(N)/C(C#N)=C/c1cc(O)c(O)c(O)c1	-11%	?	-2%	?	nt	11µM*
O=C(Nc1ncnc2sc3c(c12)CCCCC3)c1ccco1	2%	3%	-12%	10%	-124*	4%
CC(C)(C)OC(=O)N1CC=C2C(C#N)=C(N)C(C#N)(C#N)[C@H](c3cccnc3)[C@H]2C1	5%	-19%	2%	-5%	?	?
Cc1ccc(Cl)c(OCC(=O)Nc2sc(C)c(C)c2C#N)c1	-5%	-4%	2%	-4%	36	-6%
Cc1ccccc1NC(=O)CSCn1nnc2c(=O)[nH]c(Cc3ccc(F)cc3)nc21	-7%	-2%	0%	-10%	nt	-7%
COc1ccc(C(C)=O)c2c(O)cccc12	2%	6%	3%	-14%	?	?
CN1/C(=C\C=C(/C#N)C(=O)Nc2ccccc2F)C(C)(C)c2ccccc21	-5%	-6%	2%	7%	-83*	?
Cc1cc(N2CCC(C)CC2)n2nc(C)c(-c3ccccc3)c2n1	1%	-7%	-16%	-4%	-16	-1%
SMILES	TexasRed fluor	Tau FP inhib	TRb-SRC2 inh	Tau fluor cs	PNC assembly inh	Tau ThT inhib
Cc1cccc(OCc2nnc(N)s2)c1	-7%	1%	0%	2%	24	-8%
O=C(ONc1ccc(N=NC(=O)c2ccccc2O)cc1)c1ccccc1	0%	1%	0%	?	?	4.5µM*
Cc1ccc(CN(c2ccc(C(=O)N3CCc4ccccc4C3)cc2)S(C)(=O)=O)cc1	-5%	8%	-4%	-8%	?	-6%
O=C(Nc1cccc(Cl)c1)Nc1csc([N+](=O)[O-])c1	-3%	?	-3%	8.9µM*[quencher]	nt	16µM*
CC/C(=N/Nc1ccccc1C)c1cnnc(SC)n1	-1%	?	4%	-20%	16	3.5µM*
CCn1cc(C(=O)O)c(=O)c2cc(S(=O)(=O)N(C)C)ccc21	-3%	-5%	-2%	-14%	?	-16%
CCOC(=O)N1CCN(C(=O)C2CC(=O)N(c3ccc(OC)cc3)C2c2ccc(OC)cc2)CC1 (stereo not given)	-2%	7%	-6%	-3%	-100*	-3%
Cc1ccc(S(=O)(=O)NCc2cccnc2)s1	-4%	-1%	-1%	11%	-2	6%
C=CCSC1=N/C(=C\c2ccc3c(c2)OCO3)C(=O)S1	-5%	-2%	-2%	-21%	-23	?
CCCCCCC(=O)Nc1nc(C)c(-c2csc(Nc3cc(Cl)ccc3C)n2)s1	-3%	11%	-1%	?	33	?
CCOC(=O)c1c(NC(=O)CSc2nnnn2-c2ccc(OC)cc2)sc(C)c1C	-2%	?	0%	-27%	-6	32µM*
Cc1cc(C)c2c(-n3cccc3)nn(C)c2n1	-1%	3%	3%	-11%	-109*	-14%
COc1ccc(NC(=O)N2CCCC(CCC(=O)N(C)CCc3ccccn3)C2)cc1 (stereo not given)	-1%	-1%	7%	6%	nt	9%
NS(=O)(=O)c1ccc(NC(=O)CN2CCCCC2)cc1	1%	-6%	-17%	-2%	-83*	-3%
CC(=O)NCCNc1ccc([N+](=O)[O-])cc1C#N	-1%	3%	7%	2%	nt	-1%
CN(C)c1ccc(C(=O)C(O)c2ccc(C(C)(C)C)cc2)cc1 (stereo not given)	-2%	0%	-3%	1%	7	-10%
O=C(CNc1ccc2ccccc2c1)N/N=C/c1cc2ccccc2nc1Cl	-2%	-1%	-5%	13µM*[quencher]	3	?
COc1ccc(-c2ccc(-c3cc(=O)oc4cc(OC)c(OC)c(OC)c34)cc2)cc1OC	7%	10%	6%	-20%	nt	-14%
CCNC(=S)NNC(=O)c1ccccc1OC(F)F	3%	-3%	-15%	-5%	34	-6%
CCCC(CCC)C(=O)NC1CCN(Cc2ccccc2)CC1	-2%	-6%	-1%	-6%	nt	-8%
CC(C)CNS(=O)(=O)c1ccc(OCC(=O)Nc2ccc(F)cc2F)cc1	2%	1%	-15%	-4%	-83*	-1%
CCN(CC)S(=O)(=O)c1ccc(N=NC2=C(O)CC(C)(C)CC2=O)cc1	1%	-4%	2%	-5%	38	-3%
